Shown are actives, neighbours in structure and some others; about 3.7% of the full set was active somewhere.
MazEF act – activators of E. coli MazEF toxin-antitoxin RNase, primary screen, biochemical, fluorescence, uHTS; activation, % at 20 µM; FAM/BHQ RNA-DNA oligo cleavage fluorescence, 5 h; Endoribonuclease toxin MazF (Escherichia coli (strain K12)), P0AE70; 350,000 tested, 0.32% active; in the data active = activation above about 50%
BoNT-F LC inh – BoNT/F light chain protease inhibitors, primary screen, biochemical, flow cytometry, MLPCN library; Multiplex microsphere protease cleavage assay; inhibition, % at 10 µM; 360,000 tested, 0.22% active; in the data active = inhibition above about 35%, passing the limit was not always enough; inconclusive = no clear call, values can overlap the other calls; also: plate controls were buffer without enzyme for full effect and enzyme alone for no effect
Bead autofluor – counter-screen for toxin protease inhibitors: compound fluorescence. compound autofluorescence counterscreen, microsphere flow cytometry; active compounds read high. 360,000 tested, 3.1% active. fluorescence intensity (concentration not given with the values); in the data active = fluorescence intensity above about 16000; inconclusive = no clear call, values can overlap the other calls
Anthrax LF prot – Bacillus anthracis LF protease inhibitors, primary screen, biochemical, multiplex microsphere, MLPCN library; inhibition, % at 10 µM; multiplex microsphere protease cleavage assay; 360,000 tested, 0.12% active; Lethal factor (Bacillus anthracis), P15917; also: plate controls were buffer without enzyme for full effect and enzyme alone for no effect
Target sequence (P15917 whole entry, looked up): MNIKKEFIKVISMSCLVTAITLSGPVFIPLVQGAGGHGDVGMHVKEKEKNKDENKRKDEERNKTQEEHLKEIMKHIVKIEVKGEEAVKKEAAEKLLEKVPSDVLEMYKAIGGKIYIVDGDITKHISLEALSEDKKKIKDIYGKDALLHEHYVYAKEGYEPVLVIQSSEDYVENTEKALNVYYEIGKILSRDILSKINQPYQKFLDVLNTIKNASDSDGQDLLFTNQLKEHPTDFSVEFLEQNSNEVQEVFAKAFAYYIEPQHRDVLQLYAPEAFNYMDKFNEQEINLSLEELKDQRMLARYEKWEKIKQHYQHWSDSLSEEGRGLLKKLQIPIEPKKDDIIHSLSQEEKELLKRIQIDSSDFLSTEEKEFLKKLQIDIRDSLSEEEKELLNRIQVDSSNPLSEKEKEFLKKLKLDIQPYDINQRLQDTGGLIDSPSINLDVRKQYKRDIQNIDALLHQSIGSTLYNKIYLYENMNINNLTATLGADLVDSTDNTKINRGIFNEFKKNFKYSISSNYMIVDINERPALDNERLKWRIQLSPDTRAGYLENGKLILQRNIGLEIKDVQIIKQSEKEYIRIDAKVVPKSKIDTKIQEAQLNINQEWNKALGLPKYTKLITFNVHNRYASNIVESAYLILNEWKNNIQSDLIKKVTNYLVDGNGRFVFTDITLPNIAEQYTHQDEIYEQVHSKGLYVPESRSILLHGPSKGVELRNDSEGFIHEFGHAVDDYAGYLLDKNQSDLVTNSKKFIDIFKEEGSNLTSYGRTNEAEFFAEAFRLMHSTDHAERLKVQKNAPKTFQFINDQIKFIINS
BoNT A protease – BoNT/A light chain protease inhibitors, primary screen, biochemical, flow cytometry, MLPCN library. Botulinum neurotoxin type A light chain protease (Clostridium botulinum A str. ATCC 3502). multiplex microsphere protease substrate cleavage. inhibition, % at 10 µM. 360,000 tested, 0.17% active. AID 588499, 2011; also: plate controls were buffer without enzyme for full effect and enzyme alone for no effect
Starred values were filed as active, the others as inactive. Rule as the data show it, unless noted: active = inhibition above about 30%; inconclusive = no clear call, values can overlap the other calls; inactive = below that.

What do the screens show for `CCOC(=O)c1snc2c(=O)[nH]cnc12`?
MazEF act: -4; BoNT-F LC inh: -13; Bead autofluor: 18607*; Anthrax LF prot: -4; BoNT A protease: -7

What do the screens show for `Cc1noc(C)c1C(=O)Nc1c(F)cc(F)cc1Br`?
MazEF act: -6; BoNT-F LC inh: -2; Bead autofluor: 23289*; Anthrax LF prot: -4; BoNT A protease: -3

Results for Cc1nnc(N2CCCC(C(=O)NCc3cccc(F)c3)C2)c2nn(-c3ccccc3)c(C)c12 (configuration not stated) ?
MazEF act: 15; BoNT-F LC inh: 19; Bead autofluor: 16533*; Anthrax LF prot: 4; BoNT A protease: -3

What do the screens show for `COc1cc(S(=O)(=O)N(Cc2ccccc2)CC2CCCO2)ccc1-n1cnnn1` (configuration not stated)?
MazEF act: 8; BoNT-F LC inh: 0; Bead autofluor: 4500; Anthrax LF prot: -3; BoNT A protease: -1

Results for CCn1c(CNC(=O)c2ccco2)nnc1SCC(=O)Nc1ccc(Br)cc1F ?
MazEF act: 10; BoNT-F LC inh: 8; Bead autofluor: 20415*; Anthrax LF prot: -5; BoNT A protease: 5

How did Cc1ccc(S(=O)(=O)NN=C(c2ccccc2)c2cccs2)cc1 do in these assays?
MazEF act: 0; BoNT-F LC inh: -4; Bead autofluor: 3716; Anthrax LF prot: -7; BoNT A protease: 0

Results for Cc1ccc(-c2cc(-c3ccccc3)[nH]c(=S)c2C#N)cc1 ?
MazEF act: 3; BoNT-F LC inh: -7; Bead autofluor: 3663; Anthrax LF prot: -2; BoNT A protease: 0

Results for O=C(NCc1ccco1)c1cccc2c1C(=O)c1ccc(/C=C/c3ccccc3)cc1S2(=O)=O ?
MazEF act: -15; BoNT-F LC inh: 14; Bead autofluor: 3510; Anthrax LF prot: -1; BoNT A protease: 1

What do the screens show for `Cc1c(/C=N/NC(=O)c2cc(=O)[nH]c(=O)[nH]2)c2ccccn2c1C(=O)c1ccccc1`?
MazEF act: 4; BoNT-F LC inh: 5; Bead autofluor: 19024*; Anthrax LF prot: 1; BoNT A protease: 3

Results for CCc1c(C)nc(N)n2c(SCC(=O)Nc3ccccc3OC)nnc12 ?
MazEF act: 6; BoNT-F LC inh: -1; Bead autofluor: 23325*; Anthrax LF prot: 0; BoNT A protease: -1

Results for COc1ccc(NC(=O)C2(C)Cc3c(-c4cccc(C(F)(F)F)c4)ccnc3O2)cn1 (configuration not stated) ?
BoNT-F LC inh: -2; Bead autofluor: 3438; Anthrax LF prot: 0; BoNT A protease: 0

What do the screens show for `CCCCc1ccc(CC(=O)O)cc1`?
MazEF act: 1; BoNT-F LC inh: -14; Bead autofluor: 4272; Anthrax LF prot: 3; BoNT A protease: -1

How did CCNc1nc(N)nc(Oc2ccc(OCCOc3ccccc3)nn2)n1 do in these assays?
MazEF act: 9; BoNT-F LC inh: -12; Bead autofluor: 17908*; Anthrax LF prot: -4; BoNT A protease: -5

Results for Cc1cc(C)c2nc(-c3ccccn3)cc(C(=O)Nc3ccc(S(=O)(=O)Nc4cc(C)on4)cc3)c2c1 ?
MazEF act: -1; BoNT-F LC inh: -2; Bead autofluor: 16205*; Anthrax LF prot: -7; BoNT A protease: inconclusive

Results for COC(=O)c1ccccc1NC(=O)c1ccco1 ?
MazEF act: 5; BoNT-F LC inh: 4; Bead autofluor: 2121; Anthrax LF prot: 0; BoNT A protease: 0

What do the screens show for `COc1ccc(S(=O)(=O)N2CCOCC2)cc1NC(=O)CCCSc1ccccc1`?
MazEF act: 0; BoNT-F LC inh: -1; Bead autofluor: 3967; Anthrax LF prot: -1; BoNT A protease: 0

How did c1ccc(CCc2nn3c(Cn4cnc5ccccc54)nnc3s2)cc1 do in these assays?
MazEF act: -7; BoNT-F LC inh: -5; Bead autofluor: 7717; Anthrax LF prot: 1; BoNT A protease: 0

What do the screens show for `Cn1c(=O)c2c(nc(OCc3ccc4c(c3)OCO4)n2Cc2ccccc2Cl)n(C)c1=O`?
MazEF act: 3; BoNT-F LC inh: 1; Bead autofluor: 4204; Anthrax LF prot: 2; BoNT A protease: 1

How did CC(=O)NS(=O)(=O)c1ccc(NC(=O)NC2CCCCC2)cc1 do in these assays?
MazEF act: 3; BoNT-F LC inh: -4; Bead autofluor: 23046*; Anthrax LF prot: -2; BoNT A protease: 0

How did CC(=O)N1C(=O)NC(c2ccccc2)=C([N+](=O)[O-])C1c1ccccc1 (configuration not stated) do in these assays?
MazEF act: -8; BoNT-F LC inh: -17; Bead autofluor: 3574; Anthrax LF prot: 33*; BoNT A protease: 0

What do the screens show for `COCc1[nH]nc2c1C(c1ccc(OC)c(OC)c1)C(C#N)=C(N)O2` (configuration not stated)?
MazEF act: 5; BoNT-F LC inh: -25; Bead autofluor: 3573; Anthrax LF prot: -6; BoNT A protease: -1

How did Cc1onc(-c2ccccc2Cl)c1C(=O)N1CCN(c2ccccc2)CC1 do in these assays?
MazEF act: 0; BoNT-F LC inh: 2; Bead autofluor: 22146*; Anthrax LF prot: -4; BoNT A protease: inconclusive

How did Cc1ccc(-c2nc(C#N)c(NCCN3CCCCC3)o2)cc1 do in these assays?
MazEF act: -2; BoNT-F LC inh: -11; Bead autofluor: 22423*; Anthrax LF prot: -3; BoNT A protease: inconclusive

What do the screens show for `COc1ccc(-c2ccc(C(=O)NCc3ccc(N4CCN(C)CC4)cc3)c3occc23)c(C)c1`?
BoNT-F LC inh: -7; Bead autofluor: 3890; Anthrax LF prot: -2; BoNT A protease: 0

Results for COc1cccc(N2CC(C(=O)OC(C)C(=O)c3ccccc3)CC2=O)c1 (configuration not stated) ?
MazEF act: -11; BoNT-F LC inh: -1; Bead autofluor: 22234*; Anthrax LF prot: -1; BoNT A protease: inconclusive

Results for CC(NC(=O)CN1C(=O)NC2(CCCC2)C1=O)c1ccc(Cl)cc1Cl (configuration not stated) ?
MazEF act: 4; BoNT-F LC inh: -16; Bead autofluor: 3177; Anthrax LF prot: -2; BoNT A protease: -1

Results for Nc1[nH]c(C(=O)c2ccccc2)c(-c2ccc(Cl)cc2Cl)c1C(=O)c1ccc(Br)cc1 ?
BoNT-F LC inh: -6; Bead autofluor: 6130; Anthrax LF prot: 4; BoNT A protease: -2

Results for Cc1ccc2ccccc2c1C(O)c1ncc(-c2ccc(Cl)cc2)[nH]1 (configuration not stated) ?
BoNT-F LC inh: -9; Bead autofluor: 2940; Anthrax LF prot: 3; BoNT A protease: 0

How did CN(C)c1ccc(CNc2nc3cc(-c4ccc(F)cc4)sc3c(=O)n2C)cc1 do in these assays?
BoNT-F LC inh: -4; Bead autofluor: 2976; Anthrax LF prot: -8; BoNT A protease: -1

What do the screens show for `CCCOC(=O)Nc1ccc(N2CCCCC2)cc1`?
MazEF act: 12; BoNT-F LC inh: 1; Bead autofluor: 22287*; Anthrax LF prot: -3; BoNT A protease: 2

How did O=C(Nc1ccc2c(c1)OCCO2)c1c(F)cccc1F do in these assays?
MazEF act: 13; BoNT-F LC inh: 2; Bead autofluor: 20165*; Anthrax LF prot: -5; BoNT A protease: inconclusive
